Screens: PubChem BioAssay, The Scripps Research Institute Molecular Screening Center
hcDAF12 agonist – activates DAF-12 receptor from parasite H. contortus; AID 652067; activation, % at 6.8 µM; actives 1.4% (n = 370,000); HEK293 hcDAF-12 lit1-tk-luc reporter, luminescence; 0% DMSO, 100% Δ7-dafachronic acid;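 active means activation above the mean of all tested compounds plus 3 SD, cut at about 5.5% in these data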;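 further: 100% = response to 3 µM Δ7-dafachronic acid high control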
ssDAF12 agonist – activates DAF-12 receptor from parasite S. stercoralis; activation, % at 6.8 µM; HEK293 ssDAF-12/GRIP1 lit1-tk-luc reporter, luminescence; % of 3 µM dafachronic acid response; actives 1% (n = 370,000); AID 652126;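 active means activation above the mean over all tested compounds plus 3 SD, cut at about 0.9% in these data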;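 further: 0% = DMSO-only wells and 100% = 3 µM delta7-dafachronic acid wells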
DAX1 inh-1 – blocks DAX1 repression of SF-1 activated StAR promoter; HEK293T StAR-luciferase reporter, SF-1/DAX-1 repression relief; inhibition, % at 6.8 µM; actives 1.1% (n = 370,000); AID 652010;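 active means inhibition above the mean over all tested compounds plus 3 SD, cut at about 3.6% in these data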;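 further: 0% = DAX-1 cells with DMSO and 100% = cells lacking DAX-1 with DMSO; higher inhibition means more luminescence from relief of DAX-1 repression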
hgDAF12 agonist – agonists of H. glycines DAF-12 nuclear receptor; actives 1.8% (n = 370,000); activation, % at 6.8 µM; HEK293 GAL4-hgDAF12 UAS-luciferase reporter, agonist luminescence; normalized to butyrate control;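 active means activation above a cutoff set at the mean of all screened compounds plus 3 SD, cut at about 10% in these data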;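 further: 0% = DMSO wells and 100% = sodium butyrate wells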
AHR activator – activators of human aryl hydrocarbon receptor | P35869 | AHR-responsive luciferase reporter cells, luminescence | activation, % at 5 µM | actives 2.5% (n = 320,000); in the data active means activation above about 47%;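 further: 0% = vehicle wells and 100% = reference agonist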
DAX1 inh-2 – inhibitors of human orphan nuclear receptor DAX1 (NR0B1) | P51843 | HEK293 Gal4-DAX1 luciferase reporter, luminescence | actives 0.99% (n = 340,000) | AID 504766 | inhibition, % at 6.75 µM;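 active means inhibition above the mean over all tested compounds plus 3 SD, cut at about 4.2% in these data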;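 further: 0% = DAX1-transfected cells with DMSO and 100% = empty-vector control cells with DMSO; inhibition shows as a rise in luminescence from relieved DAX1 repression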
Target sequence (P51843 207-470 limits assumed): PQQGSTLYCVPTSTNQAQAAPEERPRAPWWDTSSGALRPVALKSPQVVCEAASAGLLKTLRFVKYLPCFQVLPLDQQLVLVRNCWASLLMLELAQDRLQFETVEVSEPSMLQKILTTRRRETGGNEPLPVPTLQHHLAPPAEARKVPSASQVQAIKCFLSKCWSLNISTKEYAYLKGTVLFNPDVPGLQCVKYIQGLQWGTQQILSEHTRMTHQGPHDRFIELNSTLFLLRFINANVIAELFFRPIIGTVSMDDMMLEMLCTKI
An asterisk follows results filed as active; nt = not tested or not shown. This is a sample that favours compounds with a hit; in the whole collection about 5.7% have one here.

SMILES	hcDAF12 agonist	ssDAF12 agonist	DAX1 inh-1	hgDAF12 agonist	AHR activator	DAX1 inh-2
Cc1cccc(NC(=O)Nc2ccccc2[N+](=O)[O-])n1	-1	0	0	3	43	3
C=CCc1cccc(OC)c1OCCOCCn1ccnc1	0	-1	1	1	73*	0
CC(=O)c1cccc(NC(=O)Cc2ccc3c(c2)CCCC3)c1	-3	-1	-1	-2	4	0
O=C(Cc1ccccc1)NC1CCSc2ccccc21 (configuration not stated)	-1	0	0	-2	-10	0
O=C(C(=O)N1CCC(CNC(=O)c2sc3ccccc3c2Cl)CC1)c1cccs1	-4	-2	-2	-4	nt	nt
CCC(=O)Nc1cc(=O)[nH]c2nc(-c3ccc(Cl)cc3)nn12	-2	-1	1	0	74*	0
O=[N+]([O-])c1ncccc1OCc1ccc(Br)cc1F	1	0	0	11*	0	0
CCOc1cc(/C=C2/NC(=O)N(CC(=O)OC)C2=O)ccc1O	-1	-1	1	-1	2	-1
CCOC(=O)c1cc(C(=O)OCC)c2ccccn2c1=O	-2	-1	-1	-2	4	0
COc1ccc(N/C(C)=C/C(=S)Nc2ccccc2)cc1	10*	0	1	19*	15	-1
Cc1ccc(S(=O)(=O)N2CCC(=O)N(C(COCc3ccc(Cl)cc3Cl)Cc3ccccc3)CC2)cc1 (configuration not stated)	-1	-2	-1	3	2	5.3*
Cc1[nH]n(-c2ccccc2)c(=O)c1N=Nc1ccc(C(=O)O)cc1	0	-1	0	-2	16	1
O=C(Nc1nc2ccccc2[nH]1)c1ccccc1O	4	1.2*	2	11*	26	1
O=C(Cn1cccc1C(=O)c1ccccc1)NCc1cccc(Cl)c1	-1	-2	1	2	2	0
COc1ccc(C(=O)Nc2nc(CC(=O)NCCc3ccccc3)cs2)cc1	0	0	0	-2	48*	0
CNC(=S)N/N=C/c1ccco1	-2	-2	0	0	0	1
COc1ccc(/C=C/C(=O)Oc2ccc(/C=N/NC(=O)c3ccccc3)cc2)cc1OC	0	0	0	6	3	4.2*
O=c1[nH]ncn1-c1ccccc1	-1	-1	0	-1	1	2
N#Cc1cnc(NN)nc1	-1	-2	0	3	19	-1
CCC(C)[C@H]1CNC(=O)C(=O)N1CCc1cccc2ccccc12 (some centres not stated)	1	0	0	2	nt	nt
Cc1ccc(C)c(NC(=O)Nc2ccc3c(c2)OCO3)c1	1	0	3	2	64*	2
O=C1NC(=O)C2(CCCC2c2ccccc2)N1 (configuration not stated)	0	-1	-1	2	nt	2
c1ccc(CSc2ccc(-c3ccccn3)nn2)cc1	5	0	3	12*	-9	1
COc1ccc(S(=O)(=O)N2CCCCC2c2cc(C(=O)N3CCOCC3)no2)cc1 (configuration not stated)	0	-1	0	1	nt	nt
O=S(=O)(Nc1ccc(O)c(NS(=O)(=O)c2ccccc2)c1)c1ccccc1	-1	-1	-1	3	-3	1
SMILES	hcDAF12 agonist	ssDAF12 agonist	DAX1 inh-1	hgDAF12 agonist	AHR activator	DAX1 inh-2
c1ccc(-c2nc3ccccn3c2NCc2ccc3c(c2)OCO3)cc1	0	-1	0	6	70*	-1
Cc1ccc(NC(=O)C2(C)CCN2C(=O)CC(c2ccccc2)c2ccccc2)cc1 (configuration not stated)	-2	-1	-2	0	nt	nt
O=C(NCCc1ccccc1)c1ccccc1SCC(=O)N1CCCC1	6.4*	1.2*	2	6	31	0
Cc1cccc(-n2c(Cc3cc(=O)[nH]c(=O)[nH]3)nnc2SCC(=O)N2CCc3ccccc32)c1	6.2*	-1	0	3	12	1
O=C(N/C(=C/c1cccnc1)C(=O)N1CCCCCC1)c1cccc(Br)c1	-2	-1	-1	1	48*	1
COc1ccc(-n2cc(-c3ccccc3)[nH]c2=S)cc1	1	0	0	7	55*	1
CCOC(=O)C1=C(C(=O)OCC)C2N(Cc3ccc(C(F)(F)F)cc3)c3ccccc3[C@@]23C[C@@H](C(=O)OC)N(S(=O)(=O)c2cccs2)C3=N1 (some centres not stated)	-1	0	-1	0	nt	nt
CCCCCNc1nc(N2CCCC2)c2c(c1C#N)CCN(C)C2	-2	-1	-1	-2	60*	0
COc1ccc(-c2c(C)nc3c(-c4ccc(F)cc4)cnn3c2N)cc1	0	0	0	7	9	5.2*
C/C(=N\OCc1ccc(C#N)cc1)c1ccc(S(=O)(=O)N(C)C)cc1	1	-1	0	2	-3	1
O=C(Nc1ccn(CCCNCCCN2CCCC2=O)c(=O)n1)OCc1ccccc1	-1	-1	0	6	nt	4
CS(=O)(=O)c1cccc(-c2nnc(NC(=O)CCS(=O)(=O)c3ccccc3)o2)c1	1	0	1	3	-1	4.6*
Cc1ccc(-c2nc3ccccc3c(=O)n2CCCn2ccnc2)cc1	-1	-2	0	1	5	1
O=[N+]([O-])c1ccc(C2Oc3ccccc3C3CC(c4ccccc4)=NN32)s1 (configuration not stated)	nt	nt	nt	nt	59*	nt
O=C(N[C@@H](Cc1cccnc1)C(=O)N1CCC[C@H]1C(=O)NCCc1ccccc1Cl)c1cccs1	-2	-2	0	-1	nt	nt
COc1ccc(CN2C(C(=O)NCC(C)C)CSCCS2(=O)=O)cc1 (configuration not stated)	-2	0	0	7	nt	nt
O=C(CN(Cc1ccc(Cl)cc1)C(=O)c1csnn1)NCc1ccccc1	-1	0	0	4	2	-1
COc1ccc(/C=N/NC(=O)c2cnccn2)c(OC)c1OC	-1	-2	0	-2	2	2
O=C(Nc1ccncc1)c1ccc2ccccc2c1	0	-1	-1	9	1	-1
O=C(NCC(=O)N1CCOCC1)c1ccc(Br)cc1	1	-1	0	-1	4	1
COc1ccc(O)c(CNn2c(-c3ccc(Br)cc3)nc3ccccc3c2=O)c1	3	-1	-1	-2	62*	1
